{"source": "PubChem BioAssay AID686978", "about": "(National Center for Advancing Translational Sciences (NCATS), 2013)", "note": "Among all 420,000 compounds or so, about 64,000 (15%) were called active. Not shown: some 27% with an inconclusive outcome. A selection follows. A number with no mark means an inactive call. Calls come from the whole dose curve; as a rule, active = well fitted inhibition curve with a large enough effect; inconclusive = small, poorly fitted or top-dose-only effect; inactive = flat fitted curve, though single readings scatter. % is set by controls: 0 for no effect and ±100 for the full control effect; potency is the fitted concentration of half-maximal effect."}
{"assay": "qHTS for Inhibitors of human tyrosyl-DNA phosphodiesterase 1 (TDP1): qHTS in cells in absence of CPT; note: nearly all actives have a fitted effect of over 55% in size", "conditions": "DT40 Tdp1-/- hTDP1 cells, no CPT, ATP luminescence, 48 h; activity change, negative = growth inhibition: at 46.2 µM (top of the series)", "how_it_was_run": "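Stably hTDP1-transfected Tdp1-null chicken DT40 cells were treated with library compounds minus camptothecin and grown for at least 48 hr at 37 °C, after which cellular ATP was quantified by luminescence.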", "units": {"activity change, negative = growth inhibition": "%"}}
{"smiles": "CCNC(=O)C1(C)CCCN(C(=O)c2ccc3ccccc3n2)C1", "note": "(configuration not stated)", "activity change, negative = growth inhibition": -3.43}
{"smiles": "COc1ccc(-c2[nH]nc(-c3ccccc3)c2-c2nc3ccccc3[nH]2)cc1", "activity change, negative = growth inhibition": -7.56}
{"smiles": "O=C(c1ccc2c(c1)OCO2)N1CCNc2ccccc2C1", "activity change, negative = growth inhibition": -12.9}
{"smiles": "O=C(CS(=O)(=O)Cc1ccccc1)NCC1CCCO1", "note": "(configuration not stated)", "activity change, negative = growth inhibition": -15}
{"smiles": "COc1ccc(CCNC(=O)c2ccc(CSCc3ccc(C)cc3)o2)cc1OC", "Potency": "23.1 µM (active)"}
{"smiles": "COc1ccc(CNS(=O)(=O)c2ccc(-c3cnc(C4CC4)o3)cc2)cc1", "Potency": "13 µM (active)"}
{"smiles": "C[n+]1cccc(C(=O)O)c1", "activity change, negative = growth inhibition": -1.14}
{"smiles": "COc1ccc(/C=N/OCc2ccccc2C#N)c(OC)c1", "activity change, negative = growth inhibition": -22.7}
{"smiles": "C/C(=N\\N1CCN(Cc2ccc(C)cc2)CC1)c1ccco1", "activity change, negative = growth inhibition": -25.2}
{"smiles": "CC(C)Cc1nnc(NC(=O)CCC(=O)Nc2ccc3cn[nH]c3c2)s1", "activity change, negative = growth inhibition": 1.32}
{"smiles": "CCOC(=O)c1c(-c2ccc(C)cc2C)csc1NC(=O)CSc1nnnn1C", "Potency": "20.6 µM (active)"}
{"smiles": "O=C1CCc2cc(S(=O)(=O)N3CCC(C(=O)NCc4ccccc4Cl)CC3)ccc2N1", "activity change, negative = growth inhibition": -4.74}
{"smiles": "COc1ccccc1NC(=O)CCC(=O)OC(C)C(=O)c1ccccc1", "note": "(configuration not stated)", "activity change, negative = growth inhibition": 10.1}
{"smiles": "CCOCCCNC(=S)N1CCC(NC(=O)C2CCCCC2)CC1", "activity change, negative = growth inhibition": 23.4}
{"smiles": "CCOc1ccc(NC(=O)c2ncoc2-c2ccco2)cc1", "activity change, negative = growth inhibition": -37.2}
{"smiles": "C=CCN(CC=C)S(=O)(=O)c1ccc(C(=O)Nc2nc3c(s2)CCc2ccccc2-3)cc1", "Potency": "10.3 µM (active)"}
{"smiles": "Cc1cc(C)c(C)c(S(=O)(=O)Nc2ccc(O)cc2)c1C", "Potency": "11.6 µM (active)"}
{"smiles": "Cc1cc(CNC(=O)C2CCC(=O)N(CCc3ccc(Cl)cc3)C2)no1", "note": "(configuration not stated)", "activity change, negative = growth inhibition": -5.14}
{"smiles": "COc1ccc(CN2CN(C3CCCC3)CSC2=S)cc1", "Potency": "4.61 µM (active)"}
{"smiles": "COc1ccc(-n2c(Cc3cccn3C)nnc2SCC(=O)Nc2cc(C)cc(C)c2)cc1", "activity change, negative = growth inhibition": -1.68}
{"smiles": "CCOc1ccc(NC(=O)[C@H](C)NC(=O)C2CC(=O)N(c3ccc(OC)cc3)C2)cc1", "note": "(some centres not stated)", "activity change, negative = growth inhibition": 33.1}
{"smiles": "NC(=O)C1CCN(CC(O)CSc2ccc(F)cc2)CC1", "note": "(configuration not stated)", "activity change, negative = growth inhibition": -3.19}
{"smiles": "CC[C@]1(O)CC2CN(CCc3c([nH]c4ccccc34)[C@@](C(=O)OC)(c3cc4c(cc3OC)N(C=O)[C@H]3[C@@](O)(C(=O)OC)[C@H](OC(C)=O)[C@]5(CC)C=CCN6CC[C@]43[C@@H]65)C2)C1", "note": "(some centres not stated)", "activity change, negative = growth inhibition": -84.8}
{"smiles": "CCC(CO)Oc1cc(NC(=O)c2ccc(Cl)cc2)c2ncn(C(C)C)c2c1", "note": "(configuration not stated)", "activity change, negative = growth inhibition": -23.1}
{"smiles": "CC(=O)NCCc1nc2cc(NC(=O)c3ccccc3)ccc2n1C", "activity change, negative = growth inhibition": 11}
{"smiles": "COc1ccc(OC)c(S(=O)(=O)Nc2ccccc2F)c1", "activity change, negative = growth inhibition": -7.95}
{"smiles": "O=C(NCc1ccco1)c1cccn2c(=O)c3c4c(sc3nc12)CCCC4", "Potency": "7.31 µM (active)"}
{"smiles": "O=C(c1cc(-c2ccc(O)cc2)on1)N1CCOCC1", "activity change, negative = growth inhibition": -0.712}
{"smiles": "COCCCNC(=O)C1CC(=O)N(CCc2ccc(F)cc2)C1", "note": "(configuration not stated)", "activity change, negative = growth inhibition": 2.99}
{"smiles": "O=C(COc1coc(CN2CCN(c3ccccc3F)CC2)cc1=O)N1CCc2ccccc21", "activity change, negative = growth inhibition": -1.46}
{"smiles": "CCCCSc1[nH]c(=O)c(C(=O)OCC)cc1C#N", "activity change, negative = growth inhibition": -13.7}
{"smiles": "CCOC(=O)CCC(=O)OCC(=O)NC(C)C1CC2CCC1C2", "note": "(configuration not stated)", "activity change, negative = growth inhibition": -12.4}
{"smiles": "c1ccc2c(c1)OCCOCCOCCO2", "activity change, negative = growth inhibition": 1.21}
{"smiles": "O=c1[nH]c2c(c(=O)n1Cc1ccccc1)CCC2", "activity change, negative = growth inhibition": -29.1}
{"smiles": "CCOC(=O)N1CCN(Cc2nc3cc(NC(=O)CC)ccc3n2CC)CC1", "Potency": "29.1 µM (active)"}
{"smiles": "CC(C)COc1ccc(C(=O)OCC(=O)NCCC2=CCCCC2)cc1", "activity change, negative = growth inhibition": -16.4}
{"smiles": "CC(=O)Nc1ccc(S(=O)(=O)NC(C)C(=O)OCCOc2ccc(F)cc2)cc1", "note": "(configuration not stated)", "activity change, negative = growth inhibition": -12}
{"smiles": "O=C(Nc1ccccc1C(=O)NCCCn1ccnc1)c1ccc(Cl)cc1Cl", "activity change, negative = growth inhibition": -27.3}
{"smiles": "CC(C)OCC(O)CN1CCN(C(c2ccccc2)c2ccccc2)CC1", "note": "(configuration not stated)", "activity change, negative = growth inhibition": -29.4}
{"smiles": "N#Cc1ccc(-c2ccc3nccn3c2)cc1", "activity change, negative = growth inhibition": -7.83}
{"smiles": "CC1(C)CC(CNCCC(c2ccc(F)cc2)c2ccco2)CCO1", "note": "(configuration not stated)", "Potency": "14.6 µM (active)"}
{"smiles": "CN1CCN(C(=O)/C(=C\\c2ccc3c(c2)OCO3)NC(=O)c2cccs2)CC1", "activity change, negative = growth inhibition": -3.25}
{"smiles": "Cc1sc(NC(=O)C2=COCCO2)c(C#N)c1C", "activity change, negative = growth inhibition": -25.1}
{"smiles": "CCOC(=O)C1CCCN(C(=O)Cn2ncc3c(=O)oc4ccc(C)cc4c32)C1", "note": "(configuration not stated)", "activity change, negative = growth inhibition": 1.04}
{"smiles": "CC(C)NC(=O)C(=O)N/N=C/c1ccco1", "activity change, negative = growth inhibition": 10.1}
{"smiles": "CCCN(C(=O)Cn1cc(S(=O)(=O)N2CCN(c3ccccc3F)CC2)c2ccccc2c1=O)c1cccc(C)c1", "Potency": "18.4 µM (active)"}
{"smiles": "CCC1(C)N(O)C(C)(C)C(c2ccc(OC)cc2)=[N+]1[O-]", "note": "(configuration not stated)", "activity change, negative = growth inhibition": -0.459}
{"smiles": "CC(C)Nc1ncnc2c1nnn2Cc1ccccc1", "activity change, negative = growth inhibition": -22.2}
{"smiles": "CCOC(=O)c1c(NC(=O)c2cc(-c3ccc(Cl)cc3)on2)sc2c1CCCC2", "activity change, negative = growth inhibition": -4.88}
{"smiles": "O=C(C1=C[C@H](c2ccc(C(F)(F)F)cc2)C[C@H](OCc2ccc(CO)cc2)O1)N1CCN(Cc2ccccc2)CC1", "Potency": "13 µM (active)"}
{"smiles": "COc1ccc(/C=C/c2noc(-c3ccccc3OC(C)=O)n2)cc1", "activity change, negative = growth inhibition": -13.5}
{"smiles": "Cc1cc(NC(=O)CCC(=O)N(CC(=O)NCC2CCCO2)c2ccccc2C)no1", "note": "(configuration not stated)", "activity change, negative = growth inhibition": 1.54}
{"smiles": "CCc1ccc2nc3sc(C(=O)Nc4nnc(CC)s4)c(N)c3cc2c1", "Potency": "18.4 µM (active)"}
{"smiles": "CC(=O)Nc1nc2c(s1)C(=O)NCC(C)(C)C2", "activity change, negative = growth inhibition": 5.92}
{"smiles": "NCC(=O)c1cccc2ccc[n+]([O-])c12", "activity change, negative = growth inhibition": -0.678}
{"smiles": "COC1C[C@@H](O[C@@H]2C(C)C(=O)OC(C)C(C)C(O)C(C)C(=O)[C@@]3(CO3)CC(C)C(OC3OC(C)CC(N(C)C)C3O)C2C)OC(C)[C@@H]1O", "note": "(some centres not stated)", "activity change, negative = growth inhibition": -0.826}
{"smiles": "CCn1cc(CNC(=O)c2cc([N+](=O)[O-])c(C)c([N+](=O)[O-])c2)cn1", "activity change, negative = growth inhibition": -25.9}
{"smiles": "CSC1=NCCN1C(=O)Cc1cccc2ccccc12", "activity change, negative = growth inhibition": 8.2}
{"smiles": "CCc1nccn1CCC(=O)N1CCCC(N2CCN(c3ccccc3F)CC2)C1", "note": "(configuration not stated)", "activity change, negative = growth inhibition": -2.17}
{"smiles": "COc1ccc(OC)c(S(=O)(=O)n2c([N+](=O)[O-])cnc2C)c1", "activity change, negative = growth inhibition": 6.38}
{"smiles": "C#CC(C)(C)NC(=O)CSc1nc2c(c(=O)n(C)c(=O)n2C)n1CCCC", "activity change, negative = growth inhibition": -10.2}
{"smiles": "Cc1ccc(-n2ncc3c(=O)n(Cc4cccc(C(F)(F)F)c4)cnc32)cc1C", "Potency": "inactive"}
{"smiles": "O=C(Cc1ccccc1F)NC1CCSc2ccccc21", "note": "(configuration not stated)", "activity change, negative = growth inhibition": -9.14}
{"smiles": "O=C(CN1CCC(NC(=O)C2CC2)CC1)Nc1ccccc1[N+](=O)[O-]", "activity change, negative = growth inhibition": -8.6}
{"smiles": "Nc1nc(SCC(=O)NCCN2CCOCC2)nc2sc3c(c12)CCC3", "activity change, negative = growth inhibition": -0.71}
{"smiles": "O=C(NCC(=O)N(c1ccccc1)C(C(=O)NCC1CCCO1)c1ccccc1)c1cccs1", "note": "(configuration not stated)", "Potency": "inactive"}
{"smiles": "COc1ccc(CC(=O)Nc2ccc3c(c2)CCC3)cc1S(=O)(=O)N1CCOCC1", "activity change, negative = growth inhibition": -18.7}
